# Results taken from the supplement of paper PMC12636033.
# ± gives the standard deviation of the averaged measurements. Whole data set: some 33,000 sequences, median “E-score (rank enrichment, -0.5 to 0.5)” near -0.0043, cut for the highest 2% near 0.24. The sample as a whole holds a higher share of the highest values than the screen did.
# Tested on: 2Sp-muMax20 (muMax20 with two 2,6-bis(methyl)pyridine Cys staples)
# Experiment: PBM 8-mer E-score (E-score (rank enrichment, -0.5 to 0.5)); higher = stronger preferential binding
# Experimental: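 Protein binding microarray (universal PBM chip covering all 10-mers in fixed probe flanks) with chemically synthesized human Max(13-93) bHLH-LZ analogs (not full-length Max) bearing noncanonical residues (hArg, Tha, Aib, Nle at 65) and aromatic Cys staples. Read-out per 8-mer (and its reverse complement): E-score (rank-based enrichment, -0.5 to 0.5) and Z-score of median probe intensity.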
row,Sequence,PBM 8-mer E-score
1,AATGCTGA,0.11 ± 0.11
2,CACGTGAC,0.406 ± 0.011
3,CTTTAAAC,0.0827 ± 0.097
4,ATTTGTTA,0.228 ± 0.064
5,GAATTGAA,0.0949 ± 0.085
6,ACATGTAG,0.241 ± 0.051
7,GAATAATA,0.0134 ± 0.025
8,ACTGCCAA,0.0746 ± 0.053
9,AGTATACC,0.0537 ± 0.062
10,GCATTACC,-0.136 ± 0.01
11,ATATCAAT,0.172 ± 0.089
12,ACCACGGT,-0.234 ± 0.057
13,CCCGGCGC,-0.17 ± 0.023
14,CGCATTAA,0.0861 ± 0.014
15,CGATAAGC,-0.0518 ± 0.16
16,CGCCCCAG,0.0339 ± 0.02
17,AACGTGCC,0.0275 ± 0.036
18,GGTTGCAA,0.0477 ± 0.016
19,CGCTCCGC,-0.154 ± 0.17
20,GCTGAGAA,-0.111 ± 0.028
21,GCAATTGA,0.0718 ± 0.079
22,CAACTATA,0.203 ± 0.018
23,CCCGTACG,-0.0914 ± 0.052
24,AACGCGCC,-0.0607 ± 0.047
25,GAGCTTCC,-0.0166 ± 0.072

row,Sequence,PBM 8-mer E-score
1,CCCAACCC,0.204 ± 0.019
2,ATAATATA,0.194 ± 0.04
3,CTCACGTC,-0.00269 ± 0.06
4,ACGAGATG,-0.00212 ± 0.067
5,ACATATAT,0.309 ± 0.061
6,GACTAGCC,-0.0736 ± 0.047
7,ATATTATA,0.268 ± 0.047
8,ATCCCCAA,0.274 ± 0.036
9,GTTAACAA,0.239 ± 0.026
10,TACCAACA,0.163 ± 0.027
11,CCAAGGTA,-0.122 ± 0.08
12,GTCCTGCA,-0.0516 ± 0.027
13,CTATTGCC,-0.045 ± 0.019
14,GCGCGCTA,0.235 ± 0.021
15,GTCCATCA,-0.0683 ± 0.092
16,ACGCGTGC,0.177 ± 0.049
17,CGGGTACC,-0.168 ± 0.059
18,ACGATCGC,0.0237 ± 0.025
19,AATGCGTA,0.186 ± 0.021
20,AATGCTTC,0.126 ± 0.0042
21,GGGTGAAC,-0.0445 ± 0.0025
22,CTGTATCA,-0.0346 ± 0.018
23,AACGCTCG,0.0415 ± 0.059
24,GATACGCA,0.0806 ± 0.032
25,AAGCCAGT,-0.0999 ± 0.034

row,Sequence,PBM 8-mer E-score
1,CGTAATTA,0.133 ± 0.0041
2,AGACCGAG,-0.0567 ± 0.059
3,ATATGGGC,0.249 ± 0.04
4,ATATGTGA,0.311 ± 0.022
5,AAGACAGG,-0.106 ± 0.025
6,ACCAAACC,0.0152 ± 0.034
7,GAATCCAA,0.132 ± 0.0084
8,CCTGAAGC,-0.0531 ± 0.025
9,CGCGCGCC,0.243 ± 0.006
10,CCGTGGAC,-0.2957 ± 0.0024
11,ATACAAAT,0.216 ± 0.0091
12,AGTAACAG,0.09 ± 0.031
13,AGCATGCC,0.0906 ± 0.028
14,AAAATATG,0.114 ± 0.021
15,ACATGGGA,0.162 ± 0.035
16,CCAAGCAC,0.235 ± 0.038
17,CTCGTCTC,-0.0179 ± 0.03
18,AAGCGGCA,-0.0432 ± 0.047
19,CGTTTATC,-0.0397 ± 0.011
20,ACCGTGGC,-0.207 ± 0.036
21,TCATCTAA,0.00256 ± 0.03
22,AAATAGGC,0.0753 ± 0.026
23,AAATAGAC,0.257 ± 0.0069
24,GTAAGTTA,0.0283 ± 0.0067
25,ATCGTAAA,0.159 ± 0.07

row,Sequence,PBM 8-mer E-score
1,AAAGTATT,0.223 ± 0.0032
2,CACACGCA,0.0795 ± 0.072
3,GCCCCTCA,0.0361 ± 0.077
4,ACTCGCTG,-0.155 ± 0.038
5,AATGTATC,0.151 ± 0.022
6,ACATGTTA,0.3172 ± 0.0015
7,CGTATACC,-0.132 ± 0.077
8,CTCAAAGA,-0.106 ± 0.0065
9,GGGGTCGA,-0.0201 ± 0.04
10,TAGGGACA,-0.0107 ± 0.063
11,GCCTCCCA,-0.214 ± 0.05
12,CAAATGTG,0.0759 ± 0.025
13,AACTTACC,-0.00702 ± 0.031
14,CTGGTAGC,-0.131 ± 0.011
15,ATTCTAGG,-0.0261 ± 0.025
16,CACATTAC,0.2476 ± 0.0022
17,AACATGTA,0.2242 ± 0.0011
18,CCGCTTGC,-0.142 ± 0.036
19,ATTATACG,0.125 ± 0.014
20,ACCCCTAT,0.267 ± 0.044
21,AATTAATC,0.207 ± 0.009
22,ATGATGTC,0.14 ± 0.091
23,AATTTATC,0.105 ± 0.038
24,TAGCGGCA,-0.00468 ± 0.025
25,AATCTGAT,0.057 ± 0.016

row,Sequence,PBM 8-mer E-score
1,AATGTGGG,0.246 ± 0.00061
2,ATGGGGTG,0.175 ± 0.018
3,CGTGAAAA,0.109 ± 0.014
4,AGGTCTAG,0.0236 ± 0.096
5,CTAGCTGA,-0.0742 ± 0.045
6,ACGCATAT,0.333 ± 0.011
7,CCGCGCGC,0.13 ± 0.12
8,CCCTCGCA,0.109 ± 0.031
9,AATAATGG,0.126 ± 0.043
10,ATAAATTA,0.303 ± 0.049
11,CGTGCACG,0.338 ± 0.0045
12,GTAATTTA,0.0251 ± 0.0029
13,CTTTACGA,-0.0477 ± 0.0036
14,GATTAACA,0.174 ± 0.046
15,AGATGGGC,-0.0126 ± 0.1
16,CCAGCAGG,-0.054 ± 0.077
17,GAACGTAC,-0.045 ± 0.0085
18,GTACGTAA,0.101 ± 0.075
19,AGATCTTG,0.152 ± 0.051
20,CAATATAA,0.152 ± 0.1
21,AGCTTAGG,-0.22 ± 0.016
22,CTATATCA,0.24 ± 0.0079
23,AATCTATC,0.061 ± 0.099
24,ACGCCCCG,-0.107 ± 0.028
25,ATATGTTA,0.229 ± 0.027

row,Sequence,PBM 8-mer E-score
1,CAAGCTTA,-0.00639 ± 0.037
2,CTATTTCC,0.26 ± 0.051
3,ATAGTAAT,0.19 ± 0.084
4,ACCGCGTC,-0.0765 ± 0.041
5,ATTCTACA,0.253 ± 0.021
6,AATACGTA,0.206 ± 0.064
7,ACCCCAAC,0.2 ± 0.075
8,AAAAGCGC,0.236 ± 0.064
9,AAAAGCTA,0.141 ± 0.049
10,GTATTGGA,0.0561 ± 0.061
11,AAGACTAA,0.0726 ± 0.081
12,ATTTAAAG,0.0431 ± 0.059
13,ATACCGCA,0.013 ± 0.035
14,GGAATTTA,-0.0803 ± 0.093
15,CATAATAG,0.237 ± 0.028
16,CTTACTAC,0.122 ± 0.0036
17,GGCCTCGA,-0.238 ± 0.045
18,GTAATCTA,0.259 ± 0.056
19,CGCTACCA,-0.1194 ± 0.00063
20,ACCCTCGT,0.00159 ± 0.081
21,CTGTTAAC,0.0735 ± 0.0019
22,CAAAGGGG,0.00961 ± 0.03
23,ACGTGCAC,0.273 ± 0.051
24,ACATGGGG,0.246 ± 0.072
25,TAATCCAA,0.256 ± 0.031

row,Sequence,PBM 8-mer E-score
1,ATTTGTTC,0.106 ± 0.018
2,GCCTTAGC,-0.154 ± 0.029
3,CTCTTCCC,-0.062 ± 0.011
4,CTGCGTAA,-0.0976 ± 0.042
5,AAATGGCA,0.155 ± 0.028
6,CTCCCCAA,0.309 ± 0.0081
7,ACGCACAA,0.0234 ± 0.071
8,AGTGTGTA,0.0578 ± 0.047
9,CAAATAAC,0.238 ± 0.041
10,ACAATACC,0.273 ± 0.015
11,CACAGCGG,-0.125 ± 0.059
12,CAGATATA,0.0905 ± 0.056
13,ATATTGAA,0.0994 ± 0.059
14,CGCGGGGA,0.00762 ± 0.0032
15,AATAAAAT,0.103 ± 0.12
16,CATGATTC,0.0562 ± 0.0054
17,ATATTGCC,0.238 ± 0.0041
18,AATACGCT,0.217 ± 0.0037
19,CTACTAGA,0.05 ± 0.076
20,CCGCCCCG,0.22 ± 0.037
21,AACCCTTC,0.0889 ± 0.037
22,ACGTGTTA,0.352 ± 0.0043
23,ATCTTAGA,0.0255 ± 0.036
